PubChem BioAssay (NCATS)
Values joined by “and” are separate entries in the source; they are usually repeats but may differ in a detail not shown here. Equal values may be shown once. Records with an inconclusive call do not appear. Active and inactive are the calls of the source. Unless noted, calls follow the shape of the dose curve; as a rule, active = well fitted curve in the direction sought with a large enough effect; inconclusive = small, poorly fitted or top-dose-only effect, or another doubt; inactive = no such curve, though single readings can be large; an effect the other way counts as inactive or inconclusive.

Legend:
[1] = biological target: Glucocorticoid receptor (Homo sapiens) (UniProt P04150); assay: qHTS assay for small molecule agonists of glucocorticoid receptor signaling (AID 588532; active = well fitted curve in the direction sought with a large enough effect in the signal ratio, with a control signal flat; the % refers to the signal ratio;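 also: 100% = dexamethasone at 0.1 µM and 0% = DMSO only wells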); settings: HeLa MMTV-bla, beta-lactamase ratio, agonist, 18 h; stronger effect = higher value; percent of dexamethasone control, DMSO zero
Outline: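 Agonist-mode qHTS: GRE-driven beta-lactamase in HeLa cells exposed 18 h to titrated compounds (up to 92 uM), then CCF4 ratio read after 2 h at RT; Hill-fitted EC50, efficacy relative to 0.1 uM dexamethasone.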

[2] = biological target: Glucocorticoid receptor (Homo sapiens) (UniProt P04150); assay: qHTS assay for small molecule antagonists of glucocorticoid receptor signaling (AID 588533; active = well fitted inhibition curve with a large enough effect in the signal ratio, with a control signal flat, not every such curve was filed as active; the % refers to the signal ratio;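 also: cells stimulated with 2 nM dexamethasone as agonist; % is scaled to controls: 0 for no effect and ±100 for the full control effect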)
Outline: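 Antagonist-mode qHTS: compound titrations added to GRE-bla HeLa cells, then dexamethasone 2 nM final; 18 h, 37 C. CCF4 FRET fluorescence normalized to dexamethasone and DMSO; IC50 from Hill fit.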

[3] = qHTS assay for small molecule antagonists of peroxisome proliferator-activated receptor delta signaling (AID 588535; active = well fitted inhibition curve with a large enough effect in the signal ratio, with a control signal flat, not every such curve was filed as active; the % refers to the signal ratio;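 as to max response: cells co-treated with a PPAR-delta agonist as stimulator during compound exposure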); settings: HEK293T PPARd-UAS-bla, beta-lactamase FRET ratio, 18 h; 460 nm channel
Outline: (§1)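 HEK293T PPAR-delta-UAS-bla cells, 4000/well, 2% charcoal/dextran FBS; 5 h 37 C; cpd titration; 18 h 37 C; CCF4 2 h RT; FI 460/530 nm; Hill fit → IC50, efficacy.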

[4] = biological target: Peroxisome proliferator-activated receptor delta (Homo sapiens) (UniProt Q03181); assay: as above
Outline: as §1

[5] = biological target: Vitamin D3 receptor (Homo sapiens) (UniProt P11473); assay: qHTS assay for small molecule antagonists of vitamin D receptor signaling (AID 588541; calls by dose curve;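 also: receptor activated by calcitriol during compound treatment; series mostly up to about 77 µM; % is scaled to controls: 0 for no effect and ±100 for the full control effect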)
Outline: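 Antagonist-mode beta-lactamase reporter assay: HEK293T VDR-UAS-bla cells were exposed to titrated compound alongside 1-alpha,25-dihydroxyvitamin D3 at 3 nM final for 16 h. Values were normalized to the 50 nM agonist control and DMSO basal, with IC50 and efficacy from Hill equation fits.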

[6] = qHTS assay for small molecule agonists of retinoid X receptor alpha signaling (AID 588544; calls by dose curve;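 as to activation: 0% = DMSO basal wells and 100% = reference agonist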); settings: HEK293T RXRa-UAS-bla, beta-lactamase reporter, 18 h; 530 nm emission
[7] = biological target: Retinoic acid receptor RXR-alpha (Homo sapiens) (UniProt P19793); assay: as above
[8] = biological target: Thyroid hormone receptor beta (Homo sapiens) (UniProt P10828); assay: qHTS assay for small molecule agonists of thyroid hormone receptor beta signaling (AID 588545; calls by dose curve;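 also: 0% = DMSO only and 100% = 10 nM T3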)
Outline: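 TR-UAS-bla-GripTite HEK 293 cells in medium with 2% charcoal/dextran FBS, 0.1 mM NEAA and 1 mM sodium pyruvate were treated with titrated compounds for 18 hrs at 37 C. Beta-lactamase reporter was read with CCF4 dye (ex 405, em 460/530 nm); EC50 from Hill fits.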

[9] = biological target: Thyroid hormone receptor beta (Homo sapiens) (UniProt P10828); assay: qHTS assay for small molecule antagonists of thyroid hormone receptor beta signaling (AID 588547; active = well fitted inhibition curve with a large enough effect in the signal ratio, with a control signal flat, not every such curve was filed as active; the % refers to the signal ratio; also: potency is read from the fitted curve at half-maximal effect); settings: TR-UAS-bla HEK293, beta-lactamase ratio, antagonist mode, 18 h
Outline: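 Inhibition of T3-driven (0.4nM final) beta-lactamase reporter activity was measured over 0.59 nM to 92 uM compound after 18 h at 37 C. The cells were GripTite HEK293 TR-UAS-bla in charcoal/dextran-stripped serum, with CCF4 ratio read-out and IC50 from Hill fits.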

[10] = biological target: Luciferin 4-monooxygenase (Photinus pyralis) (UniProt P08659); assay: Biochemical firefly luciferase enzyme assay for NPC (AID 624030); also: nearly all actives have a fitted effect of over 70% in size; also: potency is read from the fitted curve at half-maximal effect
Outline: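 Direct inhibition of firefly luciferase enzyme (10 nM final, 50 mM Tris Acetate) assessed by luminescence within 5 minutes. Percent activity scaled between DMSO and PTC124 positive control, with concentration-effect curves classified by fit quality and response.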

[11] = S16 Schwann cell viability assay (CellTiter-Glo assay) (AID 624031); also: nearly all actives have a fitted effect of over 70% in size; also: potency is read from the fitted curve at half-maximal effect
Outline: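 Luminescent ATP read-out (CellTiter-Glo) after 24 h compound exposure of native S16 rat Schwann cells at 37 °C. Signals were normalized between cell-free wells and DMSO-treated cells, set as 0% activity.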

[12] = biological target: Bile acid receptor (Homo sapiens) (UniProt Q96RI1); assay: qHTS assay for small molecule antagonists of farnesoid X receptor signaling (AID 588526; calls by dose curve; also: % is scaled to controls: 0 for no effect and ±100 for the full control effect)
Outline: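 Beta-lactamase reporter antagonist mode: HEK293T FXR-UAS-bla cells, titrated compound, CDCA stimulation, 16 h 37 C, CCF4 dye 2 h RT. Data normalized to CDCA 50 uM and DMSO; Hill-fit IC50.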

[13] = biological target: Peroxisome proliferator-activated receptor gamma (Homo sapiens) (UniProt P37231); assay: qHTS assay for small molecule agonists of peroxisome proliferator-activated receptor gamma signaling (AID 588536; active = well fitted curve in the direction sought with a large enough effect in the signal ratio, with a control signal flat, not every such curve was filed as active; the % refers to the signal ratio;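 also: 0% = DMSO basal wells and 100% = rosiglitazone at 2 µM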)
Outline: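 HEK293 UAS-bla reporter line, 1% charcoal/dextran FBS; titration, 16 h, 37 C; CCF4 loading 2 h RT; fluorescence 460/530 nm. Normalized to rosiglitazone 2 uM = 100%, DMSO = 0%.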

[14] = biological target: Peroxisome proliferator-activated receptor gamma (Homo sapiens) (UniProt P37231); assay: qHTS assay for small molecule antagonists of peroxisome proliferator-activated receptor gamma signaling (AID 588537; active = well fitted inhibition curve with a large enough effect in the signal ratio, with a control signal flat, not every such curve was filed as active; the % refers to the signal ratio; also: potency is read from the fitted curve at half-maximal effect)
Outline: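 Antagonist mode, beta-lactamase reporter in HEK293; charcoal/dextran FBS 1%; 3000 cells/well, 37 C 6-6.5 h; cpd titration + rosiglitazone 50 nM final, 16 h 37 C; CCF4, 2 h RT; 460/530 nm; Hill fit → IC50, efficacy.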

[15] = qHTS assay for small molecule antagonists of retinoid X receptor alpha signaling (AID 588546; active = well fitted inhibition curve with a large enough effect in the signal ratio, with a control signal flat, not every such curve was filed as active; the % refers to the signal ratio;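 also: cells stimulated with 9-cis-retinoic acid as agonist; % is scaled to controls: 0 for no effect and ±100 for the full control effect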); settings: HEK293T RXRa-UAS-bla, beta-lactamase ratio, antagonist mode; measured here: W530 green channel, cytotoxicity proxy
Outline: (§2)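 Beta-lactamase reporter inhibition, read as CCF4 fluorescence ratio (ex 405, em 460/530 nm) after 2 h at RT. HEK293T UAS-bla cells, 2500/well, were stimulated with 9-cis-RA at 500 or 100 nM final alongside test compound for 18 h at 37 C.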

[16] = biological target: Retinoic acid receptor RXR-alpha (Homo sapiens) (UniProt P19793); assay: as above; settings: HEK293T RXRa-UAS-bla, beta-lactamase ratio, antagonist mode
Outline: as §2

[17] = biological target: Voltage-gated inwardly rectifying potassium channel KCNH2 (Homo sapiens) (UniProt Q12809); assay: qHTS Assay for Small Molecule Inhibitors of the Human hERG Channel Activity (AID 588834);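 also: lower thallium flux fluorescence means stronger hERG block; nearly all actives have a fitted effect of over 50% in size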; also: potency is read from the fitted curve at half-maximal effect
Outline: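 Kinetic FDSS fluorescence; U2OS + hERG BacMam (~100 virus particles/cell); FluxOR Tl+ flux; ~10 min cpd; AC50 (Hill).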

[18] = S16 Schwann cell PMP22 intronic element firefly luciferase assay (AID 624032); also: nearly all actives have a fitted effect of over 30% in size; also: potency is read from the fitted curve at half-maximal effect
Outline: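 Luciferase reporter of PMP22 intronic-element expression in stably transfected S16 rat Schwann cells, read by ONE-Glo luminescence after 24 h compound exposure at 37 C. Activity scaled between DMSO (0%) and positive-control PTC124; concentration-effect curves quality-classified.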

[19] = S16 Schwann cell PMP22 intronic element beta-lactamase assay (AID 624044; calls by dose curve;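 also: 0% = DMSO and -100% = potassium clavulanate positive control; nearly all actives have a fitted effect of over 15% in size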)
Outline: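 Rat S16 Schwann cells with beta-Lac driven by a PMP22 intronic element, compound-treated 24 h at 37 °C. LiveBLAzer FRET B/G read: 460 nm normalized to potassium clavulanate vs DMSO; 535 nm FRET as viability; concentration-effect curves classified.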

Sequence of Peroxisome proliferator-activated receptor delta (Homo sapiens) (Q03181 whole entry, looked up): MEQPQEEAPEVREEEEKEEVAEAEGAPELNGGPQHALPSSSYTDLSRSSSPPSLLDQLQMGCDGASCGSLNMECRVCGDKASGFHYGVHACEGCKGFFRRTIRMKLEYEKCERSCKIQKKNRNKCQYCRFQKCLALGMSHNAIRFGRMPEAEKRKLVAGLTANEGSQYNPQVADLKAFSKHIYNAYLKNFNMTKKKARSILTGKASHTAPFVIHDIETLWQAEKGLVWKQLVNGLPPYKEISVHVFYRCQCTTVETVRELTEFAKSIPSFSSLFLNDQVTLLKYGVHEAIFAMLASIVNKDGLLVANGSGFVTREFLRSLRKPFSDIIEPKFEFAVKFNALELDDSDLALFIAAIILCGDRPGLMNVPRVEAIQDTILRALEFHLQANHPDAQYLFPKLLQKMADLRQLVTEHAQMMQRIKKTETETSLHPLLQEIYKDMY
Sequence of Retinoic acid receptor RXR-alpha (Homo sapiens) (P19793 whole entry, looked up): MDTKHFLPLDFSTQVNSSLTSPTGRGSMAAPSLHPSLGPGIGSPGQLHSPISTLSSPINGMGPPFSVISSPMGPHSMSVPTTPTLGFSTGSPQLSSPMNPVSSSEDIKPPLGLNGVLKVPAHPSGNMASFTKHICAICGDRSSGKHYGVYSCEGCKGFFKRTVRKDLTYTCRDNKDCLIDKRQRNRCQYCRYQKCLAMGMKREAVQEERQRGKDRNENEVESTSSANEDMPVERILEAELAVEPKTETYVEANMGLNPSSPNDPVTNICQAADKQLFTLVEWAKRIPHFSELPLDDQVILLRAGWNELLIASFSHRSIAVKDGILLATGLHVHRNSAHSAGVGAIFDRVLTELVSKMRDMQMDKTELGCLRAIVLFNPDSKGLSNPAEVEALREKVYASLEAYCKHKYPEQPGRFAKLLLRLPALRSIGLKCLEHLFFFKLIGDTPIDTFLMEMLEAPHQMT
Sequence of Luciferin 4-monooxygenase (Photinus pyralis) (P08659 whole entry, looked up): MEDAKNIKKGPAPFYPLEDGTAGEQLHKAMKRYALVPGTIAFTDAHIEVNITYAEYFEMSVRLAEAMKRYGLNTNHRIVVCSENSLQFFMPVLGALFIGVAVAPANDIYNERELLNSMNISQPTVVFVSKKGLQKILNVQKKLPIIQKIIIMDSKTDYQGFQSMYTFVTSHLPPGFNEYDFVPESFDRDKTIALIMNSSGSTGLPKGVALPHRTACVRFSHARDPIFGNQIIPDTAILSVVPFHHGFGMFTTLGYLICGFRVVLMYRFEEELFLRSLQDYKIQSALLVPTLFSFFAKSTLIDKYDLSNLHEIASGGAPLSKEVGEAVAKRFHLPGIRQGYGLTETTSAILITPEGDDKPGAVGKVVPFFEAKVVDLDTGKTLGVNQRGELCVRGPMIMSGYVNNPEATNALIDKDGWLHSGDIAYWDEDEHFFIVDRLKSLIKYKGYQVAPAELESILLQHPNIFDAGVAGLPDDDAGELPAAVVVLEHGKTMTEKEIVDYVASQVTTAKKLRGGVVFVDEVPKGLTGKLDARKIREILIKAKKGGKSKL
Sequence of Bile acid receptor (Homo sapiens) (Q96RI1 whole entry, looked up): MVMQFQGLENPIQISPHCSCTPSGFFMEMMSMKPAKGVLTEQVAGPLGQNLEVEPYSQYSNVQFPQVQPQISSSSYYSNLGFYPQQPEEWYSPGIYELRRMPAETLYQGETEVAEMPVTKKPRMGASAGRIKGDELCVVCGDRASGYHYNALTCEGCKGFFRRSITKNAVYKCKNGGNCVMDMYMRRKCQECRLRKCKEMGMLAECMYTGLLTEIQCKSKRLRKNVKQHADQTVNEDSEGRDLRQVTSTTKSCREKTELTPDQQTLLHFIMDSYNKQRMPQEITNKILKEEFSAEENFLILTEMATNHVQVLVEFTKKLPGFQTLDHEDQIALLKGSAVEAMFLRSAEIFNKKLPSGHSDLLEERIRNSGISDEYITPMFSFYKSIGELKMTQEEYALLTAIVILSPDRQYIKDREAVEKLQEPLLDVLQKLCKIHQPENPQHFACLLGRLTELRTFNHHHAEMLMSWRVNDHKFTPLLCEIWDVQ
Sequence of Peroxisome proliferator-activated receptor gamma (Homo sapiens) (P37231 whole entry, looked up): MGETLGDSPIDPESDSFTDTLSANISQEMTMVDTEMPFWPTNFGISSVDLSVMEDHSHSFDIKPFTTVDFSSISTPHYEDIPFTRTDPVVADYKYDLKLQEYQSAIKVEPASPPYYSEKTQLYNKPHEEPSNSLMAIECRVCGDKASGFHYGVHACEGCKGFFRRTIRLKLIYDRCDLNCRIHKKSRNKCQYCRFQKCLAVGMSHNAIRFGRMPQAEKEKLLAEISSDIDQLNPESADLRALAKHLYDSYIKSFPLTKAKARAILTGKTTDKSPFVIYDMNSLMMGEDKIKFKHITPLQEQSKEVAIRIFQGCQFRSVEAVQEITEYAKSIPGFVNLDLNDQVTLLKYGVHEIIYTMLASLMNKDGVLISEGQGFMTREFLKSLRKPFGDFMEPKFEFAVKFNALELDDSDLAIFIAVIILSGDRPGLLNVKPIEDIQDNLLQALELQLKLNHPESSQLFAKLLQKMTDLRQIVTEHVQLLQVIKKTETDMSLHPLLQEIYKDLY
Sequence of Glucocorticoid receptor (Homo sapiens) (P04150 whole entry, looked up): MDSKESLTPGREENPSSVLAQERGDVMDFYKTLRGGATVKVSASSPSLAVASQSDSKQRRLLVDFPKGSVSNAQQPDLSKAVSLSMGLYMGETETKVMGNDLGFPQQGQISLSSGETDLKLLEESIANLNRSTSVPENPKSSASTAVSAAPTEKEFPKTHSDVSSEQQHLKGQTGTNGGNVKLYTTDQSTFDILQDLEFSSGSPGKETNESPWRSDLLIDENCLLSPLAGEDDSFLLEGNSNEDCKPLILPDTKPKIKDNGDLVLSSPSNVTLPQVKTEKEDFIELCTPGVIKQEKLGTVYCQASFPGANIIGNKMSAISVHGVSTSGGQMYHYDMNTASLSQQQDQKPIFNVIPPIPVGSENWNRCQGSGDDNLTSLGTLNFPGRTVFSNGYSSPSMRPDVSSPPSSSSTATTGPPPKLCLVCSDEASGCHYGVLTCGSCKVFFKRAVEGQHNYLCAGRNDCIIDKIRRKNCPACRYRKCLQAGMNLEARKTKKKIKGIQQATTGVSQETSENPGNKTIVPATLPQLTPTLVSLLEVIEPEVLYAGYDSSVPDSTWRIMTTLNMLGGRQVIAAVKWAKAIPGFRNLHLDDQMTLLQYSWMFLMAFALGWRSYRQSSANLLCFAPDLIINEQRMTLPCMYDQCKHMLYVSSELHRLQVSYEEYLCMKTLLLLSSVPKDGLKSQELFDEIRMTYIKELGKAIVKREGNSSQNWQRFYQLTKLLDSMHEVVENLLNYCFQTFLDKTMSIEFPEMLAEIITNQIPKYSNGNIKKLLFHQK
Sequence of Voltage-gated inwardly rectifying potassium channel KCNH2 (Homo sapiens) (Q12809 whole entry, looked up): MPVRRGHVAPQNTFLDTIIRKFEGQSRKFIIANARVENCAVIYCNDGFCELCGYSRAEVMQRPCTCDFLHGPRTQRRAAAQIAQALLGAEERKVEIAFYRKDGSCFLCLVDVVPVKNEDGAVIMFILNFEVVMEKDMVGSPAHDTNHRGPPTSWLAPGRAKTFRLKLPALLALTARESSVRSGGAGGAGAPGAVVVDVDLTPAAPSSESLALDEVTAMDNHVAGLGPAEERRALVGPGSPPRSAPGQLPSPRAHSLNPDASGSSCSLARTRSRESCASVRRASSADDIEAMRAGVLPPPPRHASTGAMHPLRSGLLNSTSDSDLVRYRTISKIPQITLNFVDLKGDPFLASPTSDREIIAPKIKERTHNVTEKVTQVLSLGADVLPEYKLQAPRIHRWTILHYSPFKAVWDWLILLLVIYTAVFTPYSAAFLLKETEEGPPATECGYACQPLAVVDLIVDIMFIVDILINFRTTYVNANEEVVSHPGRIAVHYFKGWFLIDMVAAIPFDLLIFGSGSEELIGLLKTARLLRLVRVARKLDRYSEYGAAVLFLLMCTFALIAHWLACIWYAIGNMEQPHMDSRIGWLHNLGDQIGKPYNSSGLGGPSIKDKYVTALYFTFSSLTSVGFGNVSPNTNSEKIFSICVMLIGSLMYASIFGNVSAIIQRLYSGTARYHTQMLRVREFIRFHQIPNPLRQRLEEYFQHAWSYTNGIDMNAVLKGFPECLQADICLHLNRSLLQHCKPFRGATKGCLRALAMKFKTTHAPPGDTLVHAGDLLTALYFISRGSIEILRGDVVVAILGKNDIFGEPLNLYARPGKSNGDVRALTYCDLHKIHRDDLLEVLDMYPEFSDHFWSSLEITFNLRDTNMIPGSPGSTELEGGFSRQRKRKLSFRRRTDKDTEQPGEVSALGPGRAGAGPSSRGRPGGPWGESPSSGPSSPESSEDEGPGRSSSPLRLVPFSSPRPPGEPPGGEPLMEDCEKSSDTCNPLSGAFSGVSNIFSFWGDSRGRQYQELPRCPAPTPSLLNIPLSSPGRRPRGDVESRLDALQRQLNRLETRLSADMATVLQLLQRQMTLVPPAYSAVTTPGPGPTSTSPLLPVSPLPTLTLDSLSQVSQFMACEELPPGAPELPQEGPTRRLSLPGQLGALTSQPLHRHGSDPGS
Sequence of Thyroid hormone receptor beta (Homo sapiens) (P10828 whole entry, looked up): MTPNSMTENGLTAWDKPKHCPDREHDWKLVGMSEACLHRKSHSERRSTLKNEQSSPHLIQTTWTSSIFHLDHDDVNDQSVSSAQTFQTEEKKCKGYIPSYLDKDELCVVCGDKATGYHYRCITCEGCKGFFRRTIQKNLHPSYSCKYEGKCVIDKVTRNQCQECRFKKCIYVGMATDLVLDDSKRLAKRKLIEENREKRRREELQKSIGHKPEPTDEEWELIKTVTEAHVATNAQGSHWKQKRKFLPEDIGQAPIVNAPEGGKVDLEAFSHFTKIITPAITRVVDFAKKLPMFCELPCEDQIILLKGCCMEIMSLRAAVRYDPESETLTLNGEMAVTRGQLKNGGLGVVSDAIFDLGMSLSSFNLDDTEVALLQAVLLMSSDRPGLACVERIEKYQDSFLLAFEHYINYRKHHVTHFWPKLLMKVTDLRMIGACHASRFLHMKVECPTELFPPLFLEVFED

N=C(N)c1ccc(OCCCCCOc2ccc(C(=N)N)cc2)cc1
inactive: activation [1] -5.79% and -1.59% | outcome [2] | outcome [4] | outcome [5] | outcome [7] | outcome [8] | activity change % (negative = inhibition) [9] -26.1% | Potency [10] | Potency [11]
18.8%: max response [6]
-25.7%: max response [3]

Cc1noc(NS(=O)(=O)c2ccc(N)cc2)c1C
3.43%: max response [6]
23.8% and 11.7%: max response [3]
9.97% and -11.9%: max response [15]
inactive: outcome [12] | outcome [4] | outcome [13] | Potency [14] | outcome [7] | outcome [8] | max response [16] 10.6% and -8.28% | Potency [17] | Potency [10] | Potency [11] | Potency [18]

S=P(N1CC1)(N1CC1)N1CC1
-19.8%: max response [6]
inactive: outcome [12] | activation [1] -9.54% | outcome [2] | outcome [4] | outcome [13] | Potency [14] | outcome [5] | outcome [7] | outcome [8] | activity change % (negative = inhibition) [9] -0.913% | Potency [17] | Potency [10] | Potency [11] | Potency [18] | Potency [19]
6.13%: max response [3]

CCc1cc(C(N)=S)ccn1
-0.783%: max response [15]
-5.67%: max response [6]
inactive: activation [1] 1.04% | outcome [2] | outcome [4] | outcome [5] | outcome [7] | outcome [8] | max response [16] 10.8% | activity change % (negative = inhibition) [9] 7% | Potency [17] | Potency [10] | Potency [18] | Potency [19]
-62.7% and 18.6%: max response [3]

O=C(N[C@H](CO)[C@H](O)c1ccc([N+](=O)[O-])cc1)C(Cl)Cl
-4.34% and 5.8%: max response [3]
-13.6%: max response [6]
-5.3% and -7.21%: max response [15]
inactive: outcome [4] | outcome [13] | Potency [14] | outcome [7] | outcome [8] | max response [16] 39.9% and -11.1% | activity change % (negative = inhibition) [9] 0.142% and 20.5% | Potency [10]

Cn1c(=O)c2c(ncn2CC(O)CO)n(C)c1=O (centres undefined)
inactive: Potency [17]

CC(=O)[C@H]1CC[C@H]2[C@@H]3CC=C4C[C@@H](O)CC[C@]4(C)[C@H]3CC[C@]12C
inactive: Potency [17]

CN(C)c1ccc(C(=C2C=CC(=[N+](C)C)C=C2)c2ccc(N(C)C)cc2)cc1
active: Potency [14] 44.7 µM | Potency [9] 28.2 µM | Potency [17] 10 µM and 12.6 µM | Potency [10] 12.8 µM | Potency [11] 9.07 µM | Potency [18] 9.07 µM
inactive: activation [1] -0.396% and -10.9% | outcome [5] | outcome [8]

NNC(=O)c1ccncc1
inactive: activation [1] -1.09% | outcome [2] | outcome [4] | outcome [13] | Potency [14] | outcome [5] | outcome [7] | outcome [8] | max response [16] 3.12% | activity change % (negative = inhibition) [9] 10.5% | Potency [10]
1.75%: max response [15]
1.41%: max response [6]
0.593%: max response [3]

C[C@]12C=CC(=O)C=C1CC[C@@H]1[C@@H]2C(=O)C[C@@]2(C)[C@H]1CC[C@]2(O)C(=O)CO
13.7%: max response [6]
4.53%: max response [15]
inactive: outcome [13] | outcome [5] | outcome [7] | outcome [8] | max response [16] -10.9% | activity change % (negative = inhibition) [9] -0.0632% | Potency [17] | Potency [10] | Potency [11] | Potency [18] | Potency [19]

Nc1nc(F)nc2c1ncn2[C@@H]1O[C@H](CO)[C@@H](O)[C@@H]1O
inactive: Potency [17]

COc1c(N2CCNC(C)C2)c(F)cc2c(=O)c(C(=O)O)cn(C3CC3)c12 (centres undefined)
inactive: Potency [17] | Potency [10] | Potency [11] | Potency [18]

COc1cc(NS(=O)(=O)c2ccc(N)cc2)nc(OC)n1
inactive: Potency [17] | Potency [10] | Potency [11] | Potency [18]

COc1ccc(-c2ccc3cc(C(=O)O)ccc3c2)cc1C12CC3CC(CC(C3)C1)C2
inactive: Potency [17] | Potency [10] | Potency [11]

NC(=O)N1c2ccccc2CC(=O)c2ccccc21
inactive: Potency [17] | Potency [10] | Potency [11]

CC(C)C1CCC(C(=O)N[C@H](Cc2ccccc2)C(=O)O)CC1 (some centres undefined)
inactive: Potency [17]

CCC(=O)O[C@]1(C(=O)SCF)[C@H](C)C[C@H]2[C@@H]3C[C@H](F)C4=CC(=O)C=C[C@]4(C)[C@@]3(F)[C@@H](O)C[C@@]21C
inactive: Potency [17]

CN1CCN(c2c(F)cc3c(=O)c(C(=O)O)cn(CCF)c3c2F)CC1
inactive: Potency [17] | Potency [10] | Potency [11] | Potency [18]

O=P(O)(O)C(O)(Cc1cccnc1)P(=O)(O)O
inactive: Potency [17] | Potency [10] | Potency [11] | Potency [18]

CCN(C)C(=O)Oc1cccc([C@H](C)N(C)C)c1
inactive: Potency [17] | Potency [10] | Potency [11] | Potency [18]

NC(=O)c1cccnc1
inactive: Potency [17] | Potency [10] | Potency [11] | Potency [18]

CCCCOc1ccc(CC(=O)NO)cc1
inactive: Potency [17] | Potency [10] | Potency [11]

Cc1oc(=O)oc1CN1CCN(c2cc3c(cc2F)c(=O)c(C(=O)O)c2n3C(C)S2)CC1 (centres undefined)
inactive: Potency [17] | Potency [10] | Potency [11] | Potency [18]

CC(C)(Sc1cc(C(C)(C)C)c(O)c(C(C)(C)C)c1)Sc1cc(C(C)(C)C)c(O)c(C(C)(C)C)c1
inactive: Potency [17] | Potency [10] | Potency [11] | Potency [18]

COC(c1ccccc1)(c1ccccc1)[C@H](Oc1nc(C)cc(C)n1)C(=O)O
inactive: Potency [17]

O=c1cc(O)c(Cl)c[nH]1
inactive: Potency [17] | Potency [10] | Potency [11] | Potency [18]

Clc1ccccc1CN1CCc2sccc2C1
inactive: Potency [10] | Potency [11] | Potency [18]
active: Potency [17] 14.1 µM
